TSHR antagonist = human thyrotropin receptor antagonism | TSHR-expressing cells, TSH-stimulated cAMP HTRF, 2 h; active compounds read low | activity change, negative = inhibition, % at 11.5 µM | 330,000 tested, 0.2% active;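 active = activity change below a set negative limit, meaning inhibition stronger than a set level, cut at about -70% in these data; inconclusive = activity change between two set negative limits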
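TSHR-expressing cells were treated with compounds, then stimulated with TSH at EC80 (4nM final) for 2 hours at 37 deg C. Cellular cAMP was measured by HTRF competition between lysate cAMP and cAMP-d2 for a cryptate-labelled anti-cAMP antibody.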
B2AR arrestin = agonists driving beta-arrestin recruitment to human beta2-adrenergic receptor; 330,000 tested, 0.02% active; Potency, µM (titrated, usually from 46.1 µM), most hits filed as activators; P07550; beta-arrestin recruitment to beta2AR, cell-based reporter; active = well fitted activation curve with a large enough effect; inconclusive = small, poorly fitted or top-dose-only effect; also: nearly all actives have a fitted effect of over 65% in size
Target sequence (P07550 whole entry, looked up): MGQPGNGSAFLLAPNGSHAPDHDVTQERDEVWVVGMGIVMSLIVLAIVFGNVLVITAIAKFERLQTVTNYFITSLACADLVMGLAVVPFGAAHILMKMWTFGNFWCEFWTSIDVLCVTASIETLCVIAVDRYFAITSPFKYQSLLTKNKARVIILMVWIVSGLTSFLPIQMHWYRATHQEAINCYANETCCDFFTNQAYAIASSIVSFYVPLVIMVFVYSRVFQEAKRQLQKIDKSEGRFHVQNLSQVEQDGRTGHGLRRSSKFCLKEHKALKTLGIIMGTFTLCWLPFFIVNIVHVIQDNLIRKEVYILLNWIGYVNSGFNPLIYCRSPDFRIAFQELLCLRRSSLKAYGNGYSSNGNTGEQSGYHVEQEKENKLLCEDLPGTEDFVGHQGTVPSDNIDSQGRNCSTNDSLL
D3 ag = agonists of human D3 dopamine receptor | D3R DiscoveRx beta-arrestin cells, luminescence, 90 min | AID 652048 | 410,000 tested, 0.58% active | P35462 | max activation, %; in the data active = max activation above about 30%
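Agonist-mode cell screen: cells plated at 1500/well and incubated overnight at 37 °C, then exposed to library compounds for 90 min at 37 °C. Detection reagent was added for 30–60 min at room temperature, and luminescence was read.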
DRD3 antagonist = D3 dopamine receptor (human) antagonism; P35462; D3R cells, DiscoveRx beta-arrestin luminescence, antagonist mode; active compounds read low; max response, negative = inhibition, %; 360,000 tested, 2.5% active; AID 652054; in the data active = max response below about -50%; inconclusive = no clear call, values can overlap the other calls
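Cells plated overnight at 1500 cells/well, then exposed to library compounds with dopamine controls for 90 minutes at 37 degrees C. DiscoveRx reagent added for 30–60 minutes at room temperature; luminescence read, quantitative HTS format.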
Numbers stand for hits; . = inactive; ? = inconclusive; / = not tested or not shown. A selection: hits, their analogues and other compounds. The true share with any hit is near 2.9%.

SMILES	TSHR antagonist	B2AR arrestin	D3 ag	DRD3 antagonist
COc1ccc([N+](=O)[O-])cc1/C=N/NC(=O)CNC(=O)c1cccc(F)c1	.	.	.	-117
CC(C)(C)OC(=O)N(CCc1ccccc1)Cc1ccccc1OCc1cccc(NC(=O)C2CCCC2)c1	/	/	.	-50
O=C1C2CCCCC2C(=O)N1c1ccc(NC2CCN(Cc3ccccc3)CC2)c([N+](=O)[O-])c1 (centres undefined)	.	.	.	.
O=C1C(O)=C(O)C(=O)c2ccccc21	/	/	.	.
Cc1ccc(C(c2nnnn2C(C)(C)C)N2CCN(C3CCCC3)CC2)cc1 (centres undefined)	.	.	.	-92
CCOC(=O)c1ccc(NC(=O)c2nc(S(=O)(=O)Cc3ccccc3)ncc2Cl)cc1	?	.	.	?
CC(C)(C)C(=O)NC(=S)NNC(=O)c1ccc(-c2ccccc2)cc1	-81	.	.	?
COc1ccc(C(=O)c2[nH]c(N)c(C(N)=O)c2-c2ccc(OC)c(OC)c2)cc1	/	/	.	.
FC(F)(F)c1cccc(Sc2nc(-c3ccccc3)nnc2C(F)(F)F)c1	.	.	.	-61
Clc1cccc(Cl)c1C1Nc2cccc3cccc(c23)N1	-70.5	?	.	.
O=C(/C=C/c1ccco1)NC(=S)NNC(=O)c1ccco1	.	.	.	-84.3
COCCCNC(=O)C1CCN(c2cc(C)nc3c(-c4ccc(Cl)cc4)c(C)nn23)CC1	/	/	.	/
Cn1c(-c2ccccc2)cc2onc(-c3ccccc3)c2c1=O	.	.	.	-69
O=[N+]([O-])c1ccc(/C=N/Nc2nc(NCc3ccccc3)nc(N3CCOCC3)n2)cc1	.	.	.	.
Cc1ccccc1N1CCN(S(=O)(=O)c2nnc(NC(=O)c3ccc(C(C)C)cc3)s2)CC1	/	/	.	/
COCCNC(=O)C1CCCN(C(=O)Cc2cccc3ccccc23)CC1 (centres undefined)	/	/	.	-102.4
c1ccc(-c2nnnn2-c2ccccc2)cc1	.	.	.	.
COC(=O)c1cc([N+](=O)[O-])ccc1N1CCN(Cc2ccccc2)CC1	.	.	.	-52
Cc1ccc(Cc2nc3ccccc3nc2SCC(=O)Nc2ccc3c(c2)OCO3)cc1	/	/	.	/
OC[C@H]1O[C@@H](n2cnc3c2NC=NC[C@H]3O)C[C@@H]1O	/	/	44.2	/
Cc1ccc(CN2CCC(NC(=O)c3ccccc3)CC2)cc1	.	.	.	-96
COc1ccc(C(c2nnnn2-c2c(C)cccc2C)N2CCN(C/C=C/c3ccccc3)CC2)cc1 (centres undefined)	/	/	.	-87
CCOC(=O)N1CCN(C2CC(=O)N(c3ccc(F)cc3)C2=O)CC1 (centres undefined)	.	.	.	.
CCNC(=S)NNC(=O)c1cc(-c2cc(C)ccc2C)nc2ccccc12	.	.	.	.
O=C(O)c1cc(-c2c[nH]c3ccccc23)nc2ccc3ccccc3c12	.	.	.	.
SMILES	TSHR antagonist	B2AR arrestin	D3 ag	DRD3 antagonist
CCN(C(=O)CSc1nc2n[nH]c(C)c2c(=N)n1-c1cccc(OC)c1)c1cccc(C)c1	/	/	.	/
CN(Cc1cc(Cl)cc(Cl)c1)CC(C(=O)c1ccccc1)c1ccccc1 (centres undefined)	/	/	.	.
COc1ccc(N(CC(O)CN2CCCCC2)S(=O)(=O)c2ccc(C)cc2)cc1 (centres undefined)	.	.	.	-79.8
Nc1ncnc2n[nH]c(Nc3ccc(F)cc3)c12	.	/	/	/
Fc1ccc(Cn2c(-c3cccc(Br)c3)nc3ccccc32)cc1	/	/	.	/
CCCn1cc(S(=O)(=O)CC(=O)NC2CCCCC2)c2ccccc21	.	.	.	-66
O=C(C1=C[C@@H](c2ccc(Br)cc2)C[C@@H](OCc2ccc(CO)cc2)O1)N1CCN(Cc2ccc3c(c2)OCO3)CC1	.	.	.	-63
CC(NC(=O)c1cc2cc([N+](=O)[O-])ccc2oc1=O)C1CCCO1 (centres undefined)	.	.	.	.
COc1ccc(CN2CCN(Cc3ccc4ccccc4c3)CC2)cc1OC	.	.	.	-76
CCCN1C2CCCC1CC(NC(=O)c1ccc(C(C)(C)C)cc1)C2 (centres undefined)	.	.	.	.
O=c1cc(-c2ccc(O)cc2)oc2cc(O)c(C3OC(CO)C(O)C(O)C3O)c(O)c12 (centres undefined)	.	.	.	-64.4
Cc1ccc(C2=NO[C@@](CC(=O)O)(C(=O)Nc3ccc4c(c3)OCCO4)C2)cc1	.	.	95	.
CN(C(=O)COc1ccccc1C(=O)NCCOc1ccccc1)c1ccccc1	.	.	30.1	.
CCCCCC1CCC(c2n[nH]c(=S)n2C)CC1 (centres undefined)	.	4µM	.	.
CCOc1ccc(CCNC(=O)COC(=O)c2ccc(OC(C)C)cc2)cc1OCC	.	.	.	-53
O=C(NCc1ccc2c(c1)OCO2)c1ccc(N2CCCCCC2)c([N+](=O)[O-])c1	.	.	.	-60.2
Cc1ccc(CN2C(=O)c3ccccc3Sc3ccc(C(=O)NCCN4CCOCC4)cc32)cc1	-135.5	.	.	?
CCOc1ccc(C(=O)c2cn(CC(=O)Nc3cccc(OC)c3)c3cc4c(cc3c2=O)OCCO4)cc1	/	/	.	/
CCNC(=O)C1(C)CCCN(Cc2csc3ccccc23)C1 (centres undefined)	/	/	.	.
CCN(CC)S(=O)(=O)c1ccc(NCc2ccccc2)nc1	.	.	33	.
O=[N+]([O-])c1ccc(N/N=C/c2ccc(O)c(O)c2O)c(S(=O)(=O)N2CCOCC2)c1	.	.	.	.
COc1ccc(CCNC/C=C/c2ccccc2)cc1	/	/	.	-59
OC(COc1ccc2c(c1)CCC2)CN1CCN(c2ccccc2F)CC1 (centres undefined)	.	.	31.6	?
O=C(C1=C(c2ccccc2)C(=O)c2ccccc2C1=O)c1ccccc1	.	.	.	-95
O=C(/C=C/c1ccc(Cl)cc1Cl)c1ccc[nH]1	.	.	.	.
SMILES	TSHR antagonist	B2AR arrestin	D3 ag	DRD3 antagonist
CCOC(=O)C1CCCN(Cc2nc(N)nc(Nc3ccccc3)n2)C1 (centres undefined)	.	.	.	-60.5
Cc1ccc(S(=O)(=O)NNc2ccccc2)cc1	.	.	.	.
CN1CCN(c2ccc([N+](=O)[O-])cc2C(=O)c2ccc(Br)cc2)CC1	.	.	.	-56
Cc1ccc(NC(=O)Cn2c(SCc3ccc(F)cc3)nc3cccnc32)cc1F	/	/	.	/
O=c1c2sc3ccccc3c2n(Cc2ccccc2F)c(=O)n1CCc1ccccc1	/	/	.	/
CCC(C)NCCOc1cc(C)cc(C)c1C (centres undefined)	.	.	.	-69
CO[C@@H]1[C@H](OC(=O)/C=C/C=C/C=C/C=C/C(=O)O)CC[C@]2(CO2)[C@H]1[C@@]1(C)O[C@@H]1CC=C(C)C	/	/	.	/
COc1cccc(N2CCN(C(=O)CN3CCSc4ccc(S(=O)(=O)N(C)C)cc43)CC2)c1	/	/	.	/
Cc1cccc(C(=O)NC2CC3CCCC(C2)N3Cc2ccccc2)c1 (centres undefined)	.	.	.	-112
CCCNC(=O)c1nnsc1S(=O)(=O)c1ccc(Cl)cc1	?	.	.	-85

Compound activity as filed in PubChem.
